Experimental findings from PubChem BioAssay AID602310 (National Center for Advancing Translational Sciences (NCATS), 2012) are described below.

Hit rate of the full screen: of about 410,000 compounds, about 310 (0.076%) were called active. Entries that show only a call come without a potency. Not shown: some 2% with an inconclusive outcome. The sample holds actives, similar compounds and a random draw of the others, so the mix is not that of the screen. The call rests on the fitted dose curve; in most records, active means well fitted curve in the direction sought with a large enough effect; inconclusive means small, poorly fitted or top-dose-only effect; inactive means flat fitted curve, though single readings scatter.
Potency means the concentration at half of the fitted maximal effect.

Sequence of DNA dC->dU-editing enzyme APOBEC-3G (Homo sapiens) (Q9HC16 whole entry, looked up): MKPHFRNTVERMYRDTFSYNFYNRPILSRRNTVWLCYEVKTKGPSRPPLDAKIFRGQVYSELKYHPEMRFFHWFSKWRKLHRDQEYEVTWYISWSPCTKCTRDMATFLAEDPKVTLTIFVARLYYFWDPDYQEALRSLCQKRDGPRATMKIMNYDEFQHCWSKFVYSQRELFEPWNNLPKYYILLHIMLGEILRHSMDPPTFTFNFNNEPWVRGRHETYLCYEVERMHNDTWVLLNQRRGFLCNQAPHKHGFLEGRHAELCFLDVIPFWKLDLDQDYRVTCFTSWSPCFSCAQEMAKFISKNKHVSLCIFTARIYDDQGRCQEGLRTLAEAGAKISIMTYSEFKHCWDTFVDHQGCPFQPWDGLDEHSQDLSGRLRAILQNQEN

This test has as its target DNA dC->dU-editing enzyme APOBEC-3G (Homo sapiens) (UniProt Q9HC16). The test can be described thus: qHTS for Inhibitors of Vif-A3G Interactions: qHTS. Further: nearly all actives have a fitted effect of over 60% in size. Conditions: HeLa A3G-eYFP + Vif (tagged APOBEC3G with the HIV-1 protein that degrades it), YFP fluorescence, overnight; series mostly up to 46.1 µM. The text has this:
The recent discovery and characterization of host restriction factors, which provide a potent defense to invading retroviruses, has provided new targets for antiviral drug development. APOBEC3G (A3G) and APOBEC3F (A3F) are potent cytidine deaminases that block HIV-1 replication; HIV-1 expresses the Vif protein, which counteracts A3G and A3F by binding to them and inducing their proteasomal degradation. The Vif-A3G and Vif-A3F interactions provide two potential targets for development of small molecules which can interfere with the ability of Vif to degrade A3G or A3F. […] To identify inhibitors that can interfere with Vif mediated degradation of A3G and A3F, we have developed Hela cell lines that stably express A3G or A3F tagged with eYFP at the C-terminal end (A3G-eYFP or A3F-eYFP, respectively) and Vif. In the absence of an inhibitor, Vif induces degradation of A3G-eYFP and A3F-eYFP, and the cells are not fluorescent. In the presence of an inhibitor, it is expected that Vif will be unable to degrade A3G-eYFP and/or A3F-eYFP, resulting in an increase in yellow fluorescence. In this assays Vif A3G was screened against the Molecular Library Small Molecule Repository (MLSMR). NIH Chemical Genomics Center [NCGC] NIH Molecular Libraries Probe Centers Network [MLPCN] MLPCN Grant: MH093245 Assay Submitter (PI): Vinay Pathak, National Cancer Institute
5 uL of 700 cells/well of A3G-YFP cells are dispensed into black, clear bottom plates. The plates are incubated overnight at 37 deg C. 23 nL of compounds are added by pintool. The plates are incubated overnight at 37 deg C and then read on the TTP Acumen (Ex 488/ Em 500-530).
With `CCCN1C(=O)C(O)(CC(=O)c2ccc(CC)cc2)c2cc(Br)ccc21` (stereo not given), the Potency result is “inactive”. Under `O=C(Nc1cc(C(F)(F)F)ccc1Cl)c1cc2nc(-c3ccc4c(c3)OCO4)cc(C(F)(F)F)n2n1` stands “inactive”; under `COc1ccc(/C=C/c2ccnc3ccccc23)cc1OC`, “inactive”; under `COc1ccc(CN2CCC(=O)c3ccccc3S2(=O)=O)cc1`, “inactive”. Then `Cc1cc(NC(=O)C2CCC(CNS(=O)(=O)c3ccc(Br)s3)CC2)ccc1Br` (stereo not given), with “inactive”.

`COc1ccc(-c2nc(=N)sn2-c2ccccc2)cc1`: the Potency entry is “inactive”. Then `O=C(c1cnn2c1NC(=C1CC1)C=C2C(F)F)N1CCc2ccccc2C1`, with “inactive”; and `COc1ccc(OCC(=O)Nc2cccc(C(=O)OCc3cc(=O)n4nc(C)sc4n3)c2)cc1`, with “inactive”; and `COc1cc(C)ccc1OCCSc1nc2ccc(NC(=O)c3ccc(C)cc3)cc2s1`, with “inactive”. Under `CCN(CC)/[N+]([O-])=N/OCOC(=O)Cc1c(C)n(C(=O)c2ccc(Cl)cc2)c2ccc(OC)cc12` stands “inactive”; under `OCC(O)C(O)C(O)C(O)C=Nc1ccc(/C=C/c2ccnc3ccccc23)cc1` (stereo not given), “inactive”; under `CC1(C)C=Cc2c(ccc(C(=O)/C=C/c3ccccc3)c2O)O1`, “inactive”. In the case of `CN(CCC#N)c1ccc(C=O)cc1`, the Potency result was “inactive”. Then `CN(C(=N)N)c1ccc(/C=C2\C=Cc3ccccc32)cc1`, with “inactive”; and `CCOC(=O)c1ccc(-c2ccc(/C=C(\C#N)C(=O)Nc3ccc(C)cc3)o2)cc1`, with “inactive”; and `Cc1ccc2nc(/C(C#N)=C/c3ccccc3F)[nH]c2c1`, with “inactive”. Regarding `COC(=O)c1cc(NC(=O)CCS(=O)(=O)c2cc(Br)cc3c2N(C(=O)C2CC2)CC3)cc(C(=O)OC)c1`, the Potency entry is “inactive”. Under `COc1cccc(NC(=O)Nc2ccc3c(c2)N(C)C(=O)c2ccccc2S3)c1` stands “inactive”; under `CCN(CC)N=Nc1cccc(NC(C)=O)c1`, “inactive”. Turning to `CCOc1cccc(CC(=O)N2CCc3c([nH]c4ccccc34)C2c2ccc(OC)cc2)c1OCC` (stereo not given), the Potency result is “inactive”. Under `CC1CC1C(=O)OCC(=O)Nc1cccc(F)c1` (stereo not given) stands “inactive”; under `CO[C@H]1O[C@@H]2O[C@@]3(C)CC[C@@H]4[C@@H](C)CC[C@@H]([C@H]1C)[C@@]24OO3`, “inactive”; under `O=C1COc2ccc(-c3csc(-c4ccc(Cl)cc4)n3)cc2N1`, “inactive”. Under `CCOC(=O)C1CCC(CN(Cc2ccc(OC)cc2)S(=O)(=O)c2ccc(F)c(C(=O)Nc3cc(C)ccc3C)c2)CC1` (stereo not given) stands “inactive”; under `CC(=O)c1ccc[n+](C(C)CCC(C)[n+]2cccc(C(C)=O)c2)c1` (stereo not given), “inactive”. In the case of `CN1CCN(/[N+]([O-])=N/Oc2ccc([N+](=O)[O-])cc2[N+](=O)[O-])CC1`, the Potency entry was “inactive”. Then `CCc1cccc(CC)c1NC(=O)Cn1c(=O)c(-c2cc(C)ccc2NC(C)=O)nc2ccccc21`, with “inactive”. Under `O=C(Nc1ccccc1F)C(c1ccccc1)N1Cc2ccccc2C1=O` (stereo not given) stands “inactive”. Under `Cc1cc(NS(=O)(=O)c2ccc3oc(=O)c4ncn(C)c4c3c2)ccc1Br` stands “inactive”. `Cc1c(CCO)sc[n+]1CC(=O)c1ccc2ccccc2c1`: the Potency entry is “inactive”. Under `COc1ccc(-c2[nH]c3c(c2-c2c(-n4cccc4)n(C)c(=O)n(C)c2=O)c(=O)n(C)c(=O)n3C)cc1` stands “inactive”. Under `CCC(=O)N1CCc2cc(Br)cc(S(=O)(=O)CCC(=O)NCc3ccccc3OC)c21` stands “inactive”. Under `CS(=O)c1ccc(/C=C2\C=Cc3ccccc32)cc1` (stereo not given) stands “inactive”; under `CCOC(=O)c1scc(-c2ccc(C)cc2)c1S(=O)(=O)Nc1cc(C)ccc1C`, “inactive”; under `C=C1C=C(C(F)F)n2ncc(C(=O)NCCc3ccccc3OC)c2N1`, “inactive”. For `Cc1cccc(N2CCN(C(=O)CCSCc3ccccc3F)CC2)c1C`, the Potency entry was “inactive”. Under `C/C=C/NNC(=O)Cc1ccc(OC)cc1` stands “inactive”; under `C[n+]1ccc(/C=C/c2c[nH]c3ccccc23)cc1`, 11.2 µM (active); under `CC(C)(C)OC(=O)N(Cc1ccco1)S(=O)(=O)c1ccccc1Br`, “inactive”. Under `NC(=O)Nc1ccc(/C=C/c2ccnc3ccccc23)cc1` stands “inactive”. Then `CCCCCn1c(=O)[nH]c2cc(C(=O)Nc3ccc(F)cc3)ccc2c1=O`, with “inactive”; and `SCc1nc2ccc(Cl)cc2[nH]1`, with “inactive”. Regarding `COc1ccc(S(=O)(=O)NCC(c2ccc(N(C)C)cc2)N2CCc3ccccc32)cc1OC` (stereo not given), the Potency entry was “inactive”.

As for `O=C1O/C(=C\c2ccc(O)cc2)C(O)=C1c1ccc(O)cc1`, the Potency entry is “inactive”. Then `CCOc1ccc(-c2cc3nc(C4CCN(C(=O)OC(C)(C)C)CC4)c(C(=O)Nc4ccc(C(=O)OC)cc4)cn3n2)cc1`, with “inactive”; and `OC(CBr)CN1CCCCC1` (stereo not given), with “inactive”. Then `CC(C)(C)c1ccc(C(=O)C[N+]2(C)CCCc3ccccc32)cc1` (stereo not given), with “inactive”; and `COc1cccc(/C=N/NC(=O)c2[nH]nc3c2CCc2ccccc2-3)c1O`, with 8.91 µM (active). Under `CN(C)c1ccc(/C=N\Nc2ccc([N+](=O)[O-])cc2[N+](=O)[O-])cc1Cl` stands “inactive”. `CC(C)OC(=O)c1ccc(NCc2cc(O)ccc2O)cc1Cl`: the Potency was 12.6 µM (active).
